NR0B1 inh: inhibitors of human orphan nuclear receptor DAX1 (NR0B1); HEK293 Gal4-DAX1 luciferase reporter, luminescence; AID 504766; hit rate 0.99% among 340,000; inhibition, % at 6.75 µM; P51843;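 active = inhibition above the mean over all tested compounds plus 3 SD, cut at about 4.2% in these data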;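 also: inhibition shows as a rise in luminescence from relieved DAX1 repression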
Target sequence (P51843 207-470 limits assumed): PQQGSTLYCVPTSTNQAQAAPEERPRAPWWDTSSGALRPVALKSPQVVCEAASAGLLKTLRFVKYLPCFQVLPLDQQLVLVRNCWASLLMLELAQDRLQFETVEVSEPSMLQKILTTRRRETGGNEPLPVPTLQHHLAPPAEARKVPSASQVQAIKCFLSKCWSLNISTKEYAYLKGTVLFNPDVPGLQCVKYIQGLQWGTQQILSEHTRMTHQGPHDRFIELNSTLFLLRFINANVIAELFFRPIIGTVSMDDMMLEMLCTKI
HSF1 activator: increases HSF-1 driven luciferase reporter signal; activation, % at 9 µM; hit rate 1.7% among 300,000; AID 504408; NIH3T3-HGL HSF-1 luciferase reporter, MG132, 8 h; 100% = twice DMSO control signal;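 active = mean replicate activation of at least 50% with a set share of replicates each reaching 50%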
HSF1 inh: HSF1 inhibition. activity change, negative = inhibition, % at 7.5 µM (by protocol). hit rate 0.77% among 300,000. NIH3T3-HGL HSE-luciferase, MG132-induced, luminescence 8 h; active compounds read low;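 active = more than half of replicate wells show activity change below -50%, luminescence cut by over half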;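 also: luciferase reports HSF-1 transcriptional activity via heat shock element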
FXN GAA850 act: frataxin GAA850 promoter activation | HEK293 lucGAA850 FXN promoter luciferase reporter, 24 h; percent of 10 µM SAHA response | activation, % at 6 µM | AID 540364 | hit rate 0.56% among 360,000;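 active = activation above the average of all compounds screened plus 3 SD, cutoff fixed separately per campaign, cut at about 7.5% in these data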
AHR act: human AHR activation | AHR-responsive luciferase reporter cells, luminescence | activation, % at 5 µM | hit rate 2.5% among 320,000 | AID 2796; in the data active = activation above about 47%
Hits are given with their value. This is a sample that favours compounds with a hit; in the whole collection about 5.4% have one here.

`Cc1ccccc1OCc1nc(-c2ccc(Br)o2)no1` gave NR0B1 inh inactive, HSF1 activator inactive, HSF1 inh inactive, FXN GAA850 act inactive and AHR act inactive.
For COc1ccccc1N1CCN(CCC(=O)Nc2cccc(Cl)c2)CC1 the results were NR0B1 inh inactive, HSF1 activator inactive, HSF1 inh inactive, FXN GAA850 act inactive and AHR act inactive.
N/C(=N\OC(=O)c1ccc(Cl)cc1Cl)c1ccccn1 was read as NR0B1 inh inactive, HSF1 activator inactive, HSF1 inh -65, FXN GAA850 act inactive and AHR act inactive.
Clc1ccc(N=c2ssnc2Cl)nc1 was read as NR0B1 inh inactive, HSF1 activator 130, HSF1 inh inactive, FXN GAA850 act inactive and AHR act inactive.
`CN(C)C(CNC(=O)CCS(=O)(=O)c1ccccc1)c1ccccc1` (centres undefined) gave NR0B1 inh inactive, HSF1 activator inactive, HSF1 inh inactive, FXN GAA850 act inactive and AHR act inactive.
`CCc1cc(=O)[nH]c(SCCc2ccccc2)n1` gave NR0B1 inh inactive, HSF1 activator inactive, HSF1 inh inactive, FXN GAA850 act inactive and AHR act inactive.
For Cc1nc2nc(-c3ccc(Cl)cc3)nn2c(C)c1Cl the results were HSF1 activator inactive, HSF1 inh inactive and AHR act 53.1.
For CN(C1CC(C)(C)NC(C)(C)C1)S(=O)(=O)CC12CCC(CC1=O)C2(C)C (centres undefined) the results were NR0B1 inh inactive, HSF1 activator inactive, HSF1 inh inactive, FXN GAA850 act inactive and AHR act inactive.
Screening CC(C)(C)C1CCC(=O)N(CCC#N)CC1 (centres undefined) returned NR0B1 inh inactive, HSF1 activator inactive, HSF1 inh inactive, FXN GAA850 act inactive and AHR act inactive.
`COc1ccccc1OCC#CCn1ccnc1` gave NR0B1 inh inactive, HSF1 activator inactive, HSF1 inh inactive, FXN GAA850 act inactive and AHR act 60.
`COc1cccc(Nc2nc(-c3sc(NC(=O)c4ccco4)nc3C)cs2)c1` gave NR0B1 inh inactive, HSF1 activator inactive, HSF1 inh inactive, FXN GAA850 act inactive and AHR act inactive.
For c1ccc2oc(-c3csc(NCC4CCCO4)n3)cc2c1 (centres undefined) the results were NR0B1 inh inactive, HSF1 activator 51.5, HSF1 inh inactive, FXN GAA850 act inactive and AHR act inactive.
`CC(NC(=O)c1ccccc1OC(F)F)c1ccc(-n2ccnc2)cc1` (centres undefined) gave NR0B1 inh inactive, HSF1 activator inactive, HSF1 inh inactive, FXN GAA850 act inactive and AHR act 71.1.
For CCCOc1ccc(NC(N)=O)cc1OCCC the results were NR0B1 inh inactive, HSF1 activator inactive, HSF1 inh -68, FXN GAA850 act inactive and AHR act inactive.
`CN(N=Cc1ccc([N+](=O)[O-])cc1)c1ccccn1` gave NR0B1 inh inactive and FXN GAA850 act inactive.
`COc1ccc(Br)cc1C(=O)Nc1cccc(C)c1` gave NR0B1 inh inactive, HSF1 activator inactive, HSF1 inh inactive, FXN GAA850 act inactive and AHR act 50.
`CCc1n[nH]c(=S)n1/N=C/c1cc(Br)c(OC)cc1OC` gave NR0B1 inh inactive, HSF1 activator inactive, HSF1 inh inactive, FXN GAA850 act inactive and AHR act 76.
For Cc1c(C)c2ccc(OCC(=O)N3CCOCC3)c(C)c2oc1=O the results were NR0B1 inh inactive, HSF1 activator inactive, HSF1 inh inactive, FXN GAA850 act inactive and AHR act inactive.
For CC1CN(Cc2ccccc2)c2nc3c(c(=O)n(CC(N)=O)c(=O)n3C)n2C1 (centres undefined) the results were NR0B1 inh inactive, HSF1 activator inactive, HSF1 inh inactive, FXN GAA850 act inactive and AHR act inactive.
For CCCN1C(=S)c2ccccc2C1c1ccccc1 (centres undefined) the results were NR0B1 inh 4.7, HSF1 activator inactive, HSF1 inh inactive, FXN GAA850 act inactive and AHR act inactive.
For O=C(CCCn1c(=S)[nH]c2cc3c(cc2c1=O)OCO3)NCc1ccco1 the results were NR0B1 inh inactive, HSF1 activator 55, HSF1 inh inactive, FXN GAA850 act inactive and AHR act inactive.
`O=C(Nc1ccc2c(c1)oc1ccccc12)c1ccc2c(c1)OCO2` gave NR0B1 inh inactive, HSF1 activator inactive, HSF1 inh inactive, FXN GAA850 act inactive and AHR act inactive.
`C/C(=N\NC(=O)c1cccc(F)c1)c1ccc(Br)s1` gave NR0B1 inh inactive, HSF1 activator inactive, HSF1 inh inactive, FXN GAA850 act inactive and AHR act inactive.
`COc1ccccc1CNC(=O)CN1CCN(c2ccc(C(C)=O)cc2)CC1` gave NR0B1 inh inactive, HSF1 activator inactive, HSF1 inh inactive, FXN GAA850 act inactive and AHR act inactive.
For Cc1cc(=O)c2n(Cc3ccccc3Cl)nc[n+]2[nH]1 the results were NR0B1 inh inactive, HSF1 activator 91, HSF1 inh inactive, FXN GAA850 act inactive and AHR act inactive.
For O=C(Cn1nnc2ccccc2c1=O)N[C@H](C(=O)O)c1ccccc1 the results were NR0B1 inh inactive, HSF1 activator inactive, HSF1 inh inactive, FXN GAA850 act inactive and AHR act inactive.
Screening OC(c1ccc(F)cc1)c1nc(-c2ccc(Cl)cc2)cs1 (centres undefined) returned FXN GAA850 act inactive.
CN(C)C(=O)CCc1ccc2c3c([nH]c2c1)[C@]1(CCC2CCCC2)[C@@H](C(=O)N2CCOCC2)C[C@H](CC(=O)NC(C)(C)C)C(=O)N1CC3 was read as NR0B1 inh inactive and FXN GAA850 act inactive.
Screening COc1ccc(CCNC(=O)c2cc3cc(F)ccc3nc2C)cc1OC returned NR0B1 inh inactive, HSF1 activator inactive, HSF1 inh inactive, FXN GAA850 act inactive and AHR act inactive.
CCc1cc[n+](C2=C([O-])c3ccccc3C(=O)/C2=N\S(=O)(=O)c2cccs2)cc1 was read as NR0B1 inh inactive, HSF1 activator inactive, HSF1 inh inactive, FXN GAA850 act inactive and AHR act 67.5.
For COCCN(Cc1cc2cc(C)c(C)cc2nc1Cl)C(=O)N1CCOCC1 the results were NR0B1 inh inactive, HSF1 activator inactive, HSF1 inh inactive, FXN GAA850 act inactive and AHR act inactive.
For Cc1oc(-c2ccoc2)nc1CN(CC1CCC(=O)N1)C(C)C (centres undefined) the results were NR0B1 inh inactive, HSF1 activator 72.1, HSF1 inh inactive, FXN GAA850 act inactive and AHR act inactive.
Screening Cc1ccc(S(=O)(=O)N(C)c2ccc(OCC(=O)Nc3nc4ccccc4s3)cc2)cc1 returned NR0B1 inh inactive, HSF1 activator inactive, HSF1 inh inactive, FXN GAA850 act inactive and AHR act inactive.
CCOC(=O)CC(NC(=O)C1c2ccccc2Oc2ccccc21)c1ccccc1Cl (centres undefined) was read as NR0B1 inh inactive, HSF1 activator 102, HSF1 inh inactive, FXN GAA850 act inactive and AHR act inactive.
For COc1cc(OC)cc(-c2c(C#Cc3ccsc3)c3cc(-c4ccc(OC)nc4)ccc3n2C)c1 the results were NR0B1 inh inactive, FXN GAA850 act inactive and AHR act inactive.
CC(C)CCNC(=O)Nc1ccc2c(c1)N(C)C(=O)CS2 was read as NR0B1 inh inactive, HSF1 activator inactive, HSF1 inh inactive, FXN GAA850 act inactive and AHR act 47.

Compound activity as filed in PubChem BioAssay.
